HCV inhibitor = blocks hepatitis C virus. Huh7.5.1 HCVcc-Cre infection, luciferase reporter, 44 h. Potency, µM (doses to about 41.8 µM), most hits filed as inhibitors. hit rate 3.4% among 340,000. AID 651820
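Luciferase read-out (15 sec integration) after a 15 min room-temperature substrate step quantifies HCVcc-Cre infection. Cells, 1,000 per well, had compound added 4 h post-plating, then virus at ~0.5 moi, and were cultured 44 h.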
SARS PLpro yeast = SARS-CoV PLP inhibition in yeast | S. cerevisiae expressing SARS-CoV PLpro, growth rescue | Potency, µM (top dose mostly 32.9 µM), usual class: activators | hit rate 0.19% among 330,000; calls by dose curve; further: nearly all actives have a fitted effect of over 55% in size
Pf growth 48h = P. falciparum growth inhibition at 48 hours (one generation) | AID 504832 | hit rate 5.9% among 310,000 | P. falciparum luciferase growth in erythrocytes, 48 h | Potency, µM (top dose mostly 28.7 µM), usual class: inhibitors
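Compounds are pin-transferred into medium, infected erythrocytes (2% hematocrit, 0.1% parasitemia final) are added, and plates sit one parasite generation at 37 C in 5% CO2. Detection reagent is then added and luminescence measured.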
Pf growth 96h = inhibits malaria parasite growth, 96 h | P. falciparum luciferase reporter growth, 96 h | Potency, µM (series often up to 28.7 µM), usual class: inhibitors | hit rate 6.9% among 320,000 | AID 504834
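Compounds incubated with erythrocytes infected by luciferase-expressing P. falciparum (2% hematocrit, 0.05% parasitemia final) for 96 hours, 37 C in 5% CO2. Growth inhibition scored as decreased luciferase luminescence.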
Sm TGR inh = S. mansoni TGR enzyme inhibition. Q962Y6. purified TGR, DTNB reduction, TNB absorbance 405 nm. Potency, µM (top dose mostly 114 µM), most hits filed as inhibitors. hit rate 3% among 360,000. AID 485364; further: nearly all actives have a fitted effect of over 60% in size
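First, TGR (20 nM dispensed) and NADPH were mixed with compound. Second, a 15 min room-temperature incubation followed. Third, further NADPH and then DTNB were added to start the reaction. Finally, TNB absorbance was monitored kinetically.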
HCMV inh = human cytomegalovirus inhibition; hit rate 4.5% among 410,000; HFF cells, HCMV-luciferase reporter, 72 h; active compounds read low; AID 1259415; activity change, negative = inhibition, % at 57.5 µM; in the data active means activity change below about -60%; inconclusive means no clear call, values can overlap the other calls; inactive means above about -39%
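Steps: HFFs plated, 16 h 37C; compounds added; HCMV-luciferase added to MOI 1 PFU/cell; 72 h 37C; OneGlo reagent, 5 min room temperature; luminescence read, normalized to controls.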
Of the large screens only hits and unclear results are named; the others gave an inactive call; ! = not active in a repeat. Shown are actives, neighbours in structure and some others; about 15% of the full set was active somewhere. Unless noted, the call rests on the fitted dose curve; in most records, active means well fitted curve in the direction sought with a large enough effect; inconclusive means small, poorly fitted or top-dose-only effect, or another doubt; inactive means no such curve, though single readings can be large; an effect the other way counts as inactive or inconclusive.

O=C(c1cccs1)N1CCC(c2nc3c(nnn3Cc3c(Cl)cccc3Cl)c(=O)[nH]2)CC1	Pf growth 48h 5.86µM, Pf growth 96h inconclusive
CC(=O)Nc1cc(-c2ccc(C(=O)N3CCOCC3)cc2)cn2c(-c3ccc(S(C)(=O)=O)cc3)cnc12	none (no result: HCV inhibitor, SARS PLpro yeast, Pf growth 48h, Pf growth 96h, Sm TGR inh)
C#CCOCCOCCOCCNc1nc(N2CCN(C(=O)[C@H](Cc3ccc(O)cc3)n3cc([C@@H](N)C(C)CC)nn3)CC2)nc(N2CCN(C(=O)[C@H](Cc3cc4ccccc4[nH]3)n3cc([C@@H](N)C(C)CC)nn3)CC2)n1 (stereo partly specified)	Pf growth 48h inconclusive, Pf growth 96h inconclusive (no result: HCMV inh)
CC1=[N+](C)c2c(ccc3cccnc23)C1(C)C	HCV inhibitor inconclusive, Pf growth 48h inconclusive, HCMV inh -108
COc1ccc(N(CC(=O)N2CCN(c3cccc(Cl)c3)CC2)S(=O)(=O)c2c(C)noc2C)cc1	HCV inhibitor inconclusive, Pf growth 48h 10µM, Pf growth 96h inconclusive, HCMV inh -67!
O=C1CSC(c2ccc(F)cc2)N1c1ccccc1F (stereo unspecified)	Pf growth 96h inconclusive
CCc1cccc(NC(=O)CSc2ncc3c(n2)-c2cc(Cl)ccc2N(C)S3(=O)=O)c1	none (no result: HCV inhibitor, SARS PLpro yeast, Pf growth 48h, Pf growth 96h)
Cn1nc(C(=O)N2CCN(C(c3ccccc3)c3ccccc3)CC2)c2ccccc2c1=O	HCV inhibitor inconclusive, Pf growth 48h 4.7µM, Pf growth 96h 12µM
COc1ccc(CNC(=O)COC(=O)C2CCC(C(C)(C)C)CC2)cc1 (stereo unspecified)	HCMV inh -77
O=C(/C=C/c1ccco1)NC(=S)Nc1ccc(N2CCOCC2)c(Cl)c1	Sm TGR inh 40µM
CC1(C)Cc2c(c(N3CCCC3)nc3sc4c(N5CCN(CCO)CC5)ncnc4c23)CO1	HCV inhibitor 2.2µM, Pf growth 48h 8.3µM, Sm TGR inh inconclusive
COc1ccc(NC(=O)CS(=O)CC(=O)Nc2ccc(-n3cnnn3)c(C)c2)cc1 (stereo unspecified)	none
O=C(Cc1ccccc1)Nc1ccccc1N1CCN(c2ccccc2)CC1	Pf growth 48h 9.3µM, HCMV inh inconclusive (no result: Pf growth 96h)
CC(=O)c1cccc([N+](=O)[O-])c1	HCV inhibitor inconclusive
Cc1nc(NC(=O)COC(=O)c2cccs2)c(Cl)cc1Cl	none
COC(=O)c1ccc(OCCOc2ccccc2C)cc1	Pf growth 96h 1.3µM
COc1ccc(-c2nc(CN(CC3CCC(=O)N3)C(C)C)c(C)o2)c(C)c1C (stereo unspecified)	HCV inhibitor inconclusive
COc1ccc2c(Sc3ccccc3)c(C(=O)NCCc3ccc(Cl)cc3)[nH]c2c1	none (no result: HCV inhibitor, SARS PLpro yeast, Pf growth 48h, Pf growth 96h)
CCOC(=O)CSC1=NC(=O)/C(=C\c2ccc(OC(C)=O)cc2)S1	HCV inhibitor inconclusive, Sm TGR inh 8.9µM
CCOC(=O)C1=C(C)NC2=C(C(=O)CCC2)C1c1coc2ccccc2c1=O (stereo unspecified)	Pf growth 96h 12µM (no result: Pf growth 48h)
Cn1c(CNC(=O)c2ccco2)nnc1SCC(=O)c1ccccc1	Pf growth 96h inconclusive
COc1ccc(NC(=O)CSc2nnc(-c3cnccn3)n2C)cc1OC	none
O=C(CNC(=O)c1ccc(Cl)cc1Cl)OCc1cn2cc(Br)ccc2n1	none (no result: Pf growth 48h, Pf growth 96h, Sm TGR inh)
CN(Cc1ccc(F)cc1)S(=O)(=O)c1nnc(NC(=O)c2ccccc2Br)s1	none
COc1ccc(CN(CCC(c2ccc(F)cc2)C2CCOC(C)(C)C2)C(=O)c2ccco2)cc1 (stereo unspecified)	HCV inhibitor inconclusive, Pf growth 48h 9.3µM, Pf growth 96h inconclusive
CN(C)c1ccc(NC(=S)NC23CC4CC(CC(C4)C2)C3)cc1	HCV inhibitor 4µM, Pf growth 48h 5.2µM, Pf growth 96h 0.59µM, HCMV inh inconclusive
COc1ccc(CCNC(=O)CCn2c(=O)c3cccn3c3ccc(F)cc32)cc1OC	none (no result: HCV inhibitor, SARS PLpro yeast, Pf growth 48h, Pf growth 96h)
CC1(C)Cc2c(c(N3CCOCC3)nc3sc4c(=O)[nH]cnc4c23)CS1	HCV inhibitor inconclusive
Cc1cc(S(=O)(=O)NC(C)C)ccc1OCC(=O)N1CCN(Cc2ccc3c(c2)OCO3)CC1	HCV inhibitor inconclusive, Pf growth 48h inconclusive, HCMV inh -83.9
Cc1cc(C)nc(N2C(=O)CC(Cc3ccc(Cl)cc3)C2=O)n1 (stereo unspecified)	HCMV inh -101
Clc1ccc(OCc2nn3c(C4CCCCC4)nnc3s2)cc1	Pf growth 96h 9.28µM
O=C([C@@H]1CC=C[C@@H]2CCN(C3CC3)C(=O)[C@@H]21)N1CCN(c2ccccc2)CC1	none (no result: SARS PLpro yeast, Pf growth 48h, Pf growth 96h, Sm TGR inh)
O=C(Nc1ccc([N+](=O)[O-])cc1)C(Cc1ccccc1)N1C(=O)c2cccc3cccc(c23)C1=O (stereo unspecified)	Pf growth 48h 5.2µM, Pf growth 96h inconclusive
